This is part of a sample that, as a whole, favours compounds with a hit. Of some 83,000 tested, about 20% had one in any assay.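 Cells were grown in 96-well plates and exposed to the test compound at a single concentration for 48 hours; results are reported as percent growth, with values below 10 considered active.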 A number with no mark means an inactive call. The source made the active and inactive calls.

The first assay relates to MDA-MB-435 melanoma. Put plainly: NCI-60 one-dose screen, 48 h (100 = growth as untreated, 0 = no growth, -100 = all killed). The following applies: 10 µM unless noted.
On to `O=[N+]([O-])c1cc([N+](=O)[O-])c(NN=C(c2ccc(O)cc2)c2ccc(O)cc2)cc1Cl`, for which the growth is -62.1% (active). On to `Cc1cc(SC#N)ncn1`, for which the growth was 107%. In the case of `O=C(N/N=C/c1c(Cl)cccc1Cl)c1cccc(Nc2ccnc(C(F)(F)F)c2)c1`, the growth is 78.9%. Take `O=[N+]([O-])c1cc([N+](=O)[O-])c(C(F)(F)F)cc1NN=C(c1ccc(O)cc1)c1ccc(O)cc1`: the growth is 99.1%. As to `N/C(=N\c1nc2ccccc2[nH]1)NC(=O)Cc1cccc2ccccc12`, the growth is 94.3%.

As for `CCN(CC)CCCC(C)Nc1ccnc2cc(Cl)c(SCc3ccccc3)cc12` (centres undefined), the growth is -71.2% (active). The same measure, in the same setting: as for `O=C(Oc1ccc(Cl)cc1[N+](=O)[O-])Oc1ccc(Cl)cc1[N+](=O)[O-]`, the figure is 120%.

`C[C@@H](NC(=O)[C@@H](CC(=O)N1CCC(N2CCCCC2)CC1)N1C(=O)[C@@H](N2C(=O)OC[C@@H]2c2ccccc2)[C@H]1/C=C/c1cccc(Cl)c1)c1ccccc1`: the growth was 1.09% (active). `COc1ccc2c3ccnc(C(F)(F)F)c3n(CCCCN)c2c1`: the growth is 45.9%.

Turning to `CCOC(=O)c1c[nH]c2cc(OCC3CC3)c(OCC3CC3)cc2c1=O`, the growth was 107%. On the same count and under the same terms, as for `COc1ccc(-c2nc3ccccn3c2/C=C/C(=O)c2cc(OC)c(OC)c(OC)c2)cc1OC`, the figure is 20.3%. On the same count and under the same terms, for `NC(=S)Cc1ccccc1` the value was 97.7%; for `CC(C)C1=NOC(=O)C1=Cc1cn(-c2ccccc2)nc1-c1cccc([N+](=O)[O-])c1`, 80%; for `O=c1c2c3c(sc2n2cnnc2n1Cc1ccccc1)CCCC3`, 113%. Same read-out and setting: as for `COc1cc(C)cc2oc3oc(=O)c(C(=O)c4cc5cc(Br)ccc5o4)cc3c(=O)c12`, the figure is 104%; as for `COc1ccc(OC)c([N+](=O)[O-])c1C(=O)CNC(C)=O`, 103%. For `COc1cc(C(=O)/C=C/c2c(-c3ccc(F)cc3)nc3sccn23)cc(OC)c1OC`, the growth is -72.7% (active). Turning to `CC(C)c1ccc(C(=O)Nc2nc3ccc(O)cc3s2)cc1`, the growth was 22%. For the molecule `C=C(C)C1CCC2(C(=O)O)CCC3(C)C(CCC4C5(C)CCC(OC(=O)NCc6ccccc6)C(C)(C)C5CCC43C)C12` (centres undefined), the growth was 58.7%. `CCOC(=O)c1ccc2nc(-c3c(C)nn(-c4ccccc4)c3N3CCOCC3)[nH]c2c1`: the growth is 99.4%. Same read-out and setting: as for `Nc1nc(SCc2cccc([N+](=O)[O-])c2)c2[nH]cnc2n1`, the figure is 104%. Same read-out and setting: as for `COc1ccc2nc3c(cc2c1)C(=O)CC(c1ccccc1)C3` (centres undefined), the figure is -67.7% (active); as for `CCCC[C@@H](C=O)NC(=O)[C@H](CC(C)C)NC(=O)[C@H](CC(C)C)NC(=O)OCc1ccccc1`, -4.11% (active). `O=C(N/N=C/c1ccc([N+](=O)[O-])cc1)c1ccc(Br)o1`: the growth is 108%. Still for that read-out and setting: as for `NC1=NC(=O)NC1(c1ccccc1)c1ccccc1`, the figure is 104%; as for `CSc1nc2sc3cc(Cl)c(Cl)cc3n2c(=N)c1C#N`, 97.7%; as for `Cn1c(=O)c(C#N)c(-c2ccco2)n2c(S(=O)(=O)Cc3ccccc3)nnc12`, 83%.

For `Nc1ccc2c(c1)Cc1cc(NC(=O)C(F)(F)F)ccc1-2`, the growth was 102%.

Regarding `NC(=O)c1c(NC(=O)COC(=O)Cc2ccccc2F)sc2c1CCC2`, the growth was 105%. On the same count and under the same terms, for `Cc1cccc([N+](=O)[O-])c1I` the value was 103%. Same read-out and setting: as for `COc1ccc2nc3ccccc3c(NCCNCCO)c2c1`, the figure is -53.8% (active); as for `Cc1cc(NN=C(c2ccc(O)cc2)c2ccc(O)cc2)c([N+](=O)[O-])cc1[N+](=O)[O-]`, 47.5%. Take `N#Cc1c(Cl)nc(SCC2CO2)nc1-c1ccccc1` (centres undefined): the growth was 110%. As to `CCCCCCCCCCCCCCNC(=O)Nc1ccc(Cl)c(Cl)c1`, the growth is 18.3%. Still for that read-out and setting: for `O=C1NC(=O)c2cc([N+](=O)[O-])cc3cccc1c23` the value was 100%. Same read-out and setting: for `CCN(CC)CCSC(=O)C(O)(c1ccccc1)C1CCCC1` (centres undefined) the value was 115%; for `CCC(Br)(CC)C(=O)c1ccc(OCC(=O)O)c(Cl)c1Cl`, 101%; for `COc1ccc(C2CC(c3cc(OC)c(OC)c(OC)c3)=NN2C(C)=O)cc1OCC(=O)Nc1nc2ccc(C(F)(F)F)cc2s1` (centres undefined), 69.5%.

The test system of the next assay is SW-620 colon. The assay is described as above. The following applies: 10 µM unless noted.
Take `O=[N+]([O-])c1cc([N+](=O)[O-])c(NN=C(c2ccc(O)cc2)c2ccc(O)cc2)cc1Cl`: the growth is -75% (active). For the molecule `Cc1cc(SC#N)ncn1`, the growth was 106%.

Turning to `O=C(N/N=C/c1c(Cl)cccc1Cl)c1cccc(Nc2ccnc(C(F)(F)F)c2)c1`, the growth is 99%. On the same count and under the same terms, as for `O=[N+]([O-])c1cc([N+](=O)[O-])c(C(F)(F)F)cc1NN=C(c1ccc(O)cc1)c1ccc(O)cc1`, the figure is 106%. On to `N/C(=N\c1nc2ccccc2[nH]1)NC(=O)Cc1cccc2ccccc12`, for which the growth was 85.6%. On to `CCN(CC)CCCC(C)Nc1ccnc2cc(Cl)c(SCc3ccccc3)cc12` (centres undefined), for which the growth was -85.3% (active). The same measure, in the same setting: as for `O=C(Oc1ccc(Cl)cc1[N+](=O)[O-])Oc1ccc(Cl)cc1[N+](=O)[O-]`, the figure is 109%; as for `C[C@@H](NC(=O)[C@@H](CC(=O)N1CCC(N2CCCCC2)CC1)N1C(=O)[C@@H](N2C(=O)OC[C@@H]2c2ccccc2)[C@H]1/C=C/c1cccc(Cl)c1)c1ccccc1`, 66.3%. For the molecule `COc1ccc2c3ccnc(C(F)(F)F)c3n(CCCCN)c2c1`, the growth was 38.5%.

Regarding `CCOC(=O)c1c[nH]c2cc(OCC3CC3)c(OCC3CC3)cc2c1=O`, the growth is 100%. Consider `COc1ccc(-c2nc3ccccn3c2/C=C/C(=O)c2cc(OC)c(OC)c(OC)c2)cc1OC`, for which the growth is 14.6%. As for `NC(=S)Cc1ccccc1`, the growth is 102%. Same read-out and setting: for `CC(C)C1=NOC(=O)C1=Cc1cn(-c2ccccc2)nc1-c1cccc([N+](=O)[O-])c1` the value was 57.8%; for `O=c1c2c3c(sc2n2cnnc2n1Cc1ccccc1)CCCC3`, 113%. Still for that read-out and setting: for `COc1cc(C)cc2oc3oc(=O)c(C(=O)c4cc5cc(Br)ccc5o4)cc3c(=O)c12` the value was 101%. As for `COc1ccc(OC)c([N+](=O)[O-])c1C(=O)CNC(C)=O`, the growth is 106%. With `C=C(C)C1CCC2(C(=O)O)CCC3(C)C(CCC4C5(C)CCC(OC(=O)NCc6ccccc6)C(C)(C)C5CCC43C)C12` (centres undefined), the growth is 34.9%. `CCOC(=O)c1ccc2nc(-c3c(C)nn(-c4ccccc4)c3N3CCOCC3)[nH]c2c1`: the growth was 97.3%. On the same count and under the same terms, for `Nc1nc(SCc2cccc([N+](=O)[O-])c2)c2[nH]cnc2n1` the value was 107%; for `COc1ccc2nc3c(cc2c1)C(=O)CC(c1ccccc1)C3` (centres undefined), 17.8%.

On to `CCCC[C@@H](C=O)NC(=O)[C@H](CC(C)C)NC(=O)[C@H](CC(C)C)NC(=O)OCc1ccccc1`, for which the growth is -34.6% (active). On the same count and under the same terms, for `O=C(N/N=C/c1ccc([N+](=O)[O-])cc1)c1ccc(Br)o1` the value was 104%; for `NC1=NC(=O)NC1(c1ccccc1)c1ccccc1`, 99.2%; for `CSc1nc2sc3cc(Cl)c(Cl)cc3n2c(=N)c1C#N`, 98.1%.

On to `Cn1c(=O)c(C#N)c(-c2ccco2)n2c(S(=O)(=O)Cc3ccccc3)nnc12`, for which the growth was 99.5%. Same read-out and setting: for `Nc1ccc2c(c1)Cc1cc(NC(=O)C(F)(F)F)ccc1-2` the value was 105%; for `NC(=O)c1c(NC(=O)COC(=O)Cc2ccccc2F)sc2c1CCC2`, 97.4%; for `Cc1cccc([N+](=O)[O-])c1I`, 108%.

In the case of `COc1ccc2nc3ccccc3c(NCCNCCO)c2c1`, the growth was -18.3% (active).

For the molecule `Cc1cc(NN=C(c2ccc(O)cc2)c2ccc(O)cc2)c([N+](=O)[O-])cc1[N+](=O)[O-]`, the growth is 71.4%. For the molecule `N#Cc1c(Cl)nc(SCC2CO2)nc1-c1ccccc1` (centres undefined), the growth is 111%. Same read-out and setting: as for `CCCCCCCCCCCCCCNC(=O)Nc1ccc(Cl)c(Cl)c1`, the figure is 32.9%; as for `O=C1NC(=O)c2cc([N+](=O)[O-])cc3cccc1c23`, 98.2%; as for `CCN(CC)CCSC(=O)C(O)(c1ccccc1)C1CCCC1` (centres undefined), 102%. For `CCC(Br)(CC)C(=O)c1ccc(OCC(=O)O)c(Cl)c1Cl`, the growth was 112%. Same read-out and setting: for `COc1ccc(C2CC(c3cc(OC)c(OC)c(OC)c3)=NN2C(C)=O)cc1OCC(=O)Nc1nc2ccc(C(F)(F)F)cc2s1` (centres undefined) the value was 84.7%.

Source of the values: PubChem BioAssay (NCI).
